Columns and labels:
Details in all cases: concentration: 1 μM, replicates: in singlicate; n = 1
EPHA7 = tested on: EPHA7
EPHA8 = tested on: EPHA8
EPHB1 = tested on: EPHB1
EPHB2 = tested on: EPHB2
EPHB3 = tested on: EPHB3
EPHB4 = tested on: EPHB4
EPHB6 = tested on: EPHB6
ERBB2 = tested on: ERBB2
ERBB3 = tested on: ERBB3
ERBB4 = tested on: ERBB4
ERK1 = tested on: T1, ERK1
T1 construct: gene MAPK3

ERK2 = tested on: T2, ERK2
T2 construct: gene MAPK1

ERK3 = tested on: T3, ERK3
T3 construct: gene MAPK6

ERK4 = tested on: T4, ERK4
T4 construct: gene MAPK4

ERK5 = tested on: T5, ERK5
T5 construct: gene MAPK7

ERK8 = tested on: T6, ERK8
T6 construct: gene MAPK15

ERN1 = tested on: ERN1
FAK = tested on: T7, FAK
T7 construct: gene PTK2

FER = tested on: FER
FES = tested on: FES
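Note: KINOMEscan kinase panel screen.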

Row | SMILES | %Inh (EPHA7) | %Inh (EPHA8) | %Inh (EPHB1) | %Inh (EPHB2) | %Inh (EPHB3) | %Inh (EPHB4) | %Inh (EPHB6) | %Inh (ERBB2) | %Inh (ERBB3) | %Inh (ERBB4) | %Inh (ERK1) | %Inh (ERK2) | %Inh (ERK3) | %Inh (ERK4) | %Inh (ERK5) | %Inh (ERK8) | %Inh (ERN1) | %Inh (FAK) | %Inh (FER) | %Inh (FES)
1 | O=C1NC(=O)C(c2ccccc2Cl)=C1Nc1cccc(Cl)c1 [SB-342409] | 15% | 19% | 8% | 12% | 13% | 15% | 0% | 0% | 0% | 9% | 10% | 0% | 68% | 17% | 0% | 61% | 26% | 10% | 0% | 0%
2 | CN(C)c1ncnc2nc[nH]c12 [SKF-31736] | 0% | 0% | 0% | 0% | 0% | 0% | 0% | 24% | 13% | 0% | 0% | 0% | 0% | 0% | 0% | 14% | 48% | 0% | 0% | 0%
3 | COc1cc(Nc2nccc(N3CCC(NC(=O)Nc4ccc5c(c4)OCO5)C3)n2)cc(OC)c1OC (centres unmarked) [GSK1379766] | 0% | 3% | 7% | 0% | 6% | 0% | 97.6% | 0% | 0% | 31% | 0% | 0% | 0% | 0% | 0% | 0% | 0% | 0% | 11% | 0%
4 | COc1cccc(NC(=O)NCCNc2ccnc(Nc3ccc(F)cc3)n2)c1 [GSK1379879] | 0% | 2% | 5% | 0% | 8% | 19% | 14% | 39% | 24% | 20% | 0% | 0% | 4% | 25% | 0% | 0% | 0% | 0% | 8% | 0%
5 | COC(=O)Nc1nc2ccc(Oc3ccc(CC(=O)Nc4cc(C(F)(F)F)ccc4F)cc3)cc2[nH]1 [GW680903] | 9% | 64% | 32% | 26% | 9% | 20% | 22% | 30% | 12% | 7% | 0% | 0% | 0% | 7% | 0% | 0% | 0% | 0% | 0% | 0%
6 | CN1CCN(Cc2ccc(NC(=O)Nc3ccc(N(C)c4ccnc(Nc5ccc(CS(C)(=O)=O)cc5)n4)cc3)cc2)CC1.Cl [GW827654] | 10% | 77% | 11% | 28% | 0% | 0% | 94.5% | 48% | 45% | 33% | 0% | 0% | 0% | 0% | 0% | 78% | 58% | 46% | 45% | 21%
7 | COC(=O)Nc1nc2cc(Oc3ccc(NC(=O)Nc4cccc(SC)c4)cc3)ccc2[nH]1.Cl [GW697999] | 54% | 96.8% | 61% | 70% | 19% | 70% | 80% | 32% | 14% | 35% | 0% | 0% | 0% | 8% | 0% | 55% | 0% | 0% | 13% | 0%
8 | CN(C)CCOc1ccc(-c2cc(-c3ccc(Cl)c(O)c3)c(-c3ccncc3)[nH]2)cc1.Cl.Cl [SB-684387] | 2% | 4% | 10% | 15% | 15% | 23% | 34% | 32% | 23% | 32% | 0% | 0% | 0% | 40% | 13% | 7% | 39% | 0% | 10% | 10%
9 | CN(C)CCNS(=O)(=O)c1ccc(-c2ccnc3[nH]ccc23)cc1 [GSK977620] | 7% | 3% | 16% | 0% | 0% | 0% | 0% | 0% | 0% | 30% | 2% | 1% | 3% | 10% | 0% | 0% | 8% | 0% | 41% | 0%
10 | Cc1ccc(Nc2ccnc(Nc3ccc(C)c(F)c3)n2)cc1O.Cl [GW582868] | 0% | 26% | 1% | 0% | 0% | 8% | 0% | 19% | 13% | 9% | 0% | 0% | 0% | 0% | 26% | 43% | 0% | 0% | 1% | 0%
11 | COc1cccc(CC(=O)N2CCc3cc(-c4cn(C)c5ncnc(N)c45)ccc32)c1 [GSK2608899] | 10% | 11% | 24% | 14% | 7% | 0% | 64% | 0% | 0% | 0% | 6% | 13% | 0% | 12% | 0% | 17% | 19% | 8% | 17% | 0%
12 | CCn1c(-c2nonc2N)nc2c(-c3ccccc3)ncc(OCCCN)c21.O=C(O)C(F)(F)F.O=C(O)C(F)(F)F [GSK260205] | 6% | 10% | 0% | 0% | 0% | 7% | 0% | 89% | 0% | 41% | 0% | 0% | 0% | 0% | 0% | 0% | 11% | 0% | 10% | 0%
13 | Cc1ccccc1CC(=O)N1CCc2cc(-c3cn(C)c4ncnc(N)c34)ccc21 [GSK2603346] | 0% | 5% | 8% | 0% | 0% | 0% | 53% | 8% | 0% | 32% | 0% | 0% | 0% | 0% | 0% | 30% | 1% | 0% | 17% | 0%
14 | COc1cccc2c(-c3ccncc3)c(-c3ccc(F)cc3)nn12 [GW468513] | 0% | 3% | 6% | 0% | 38% | 13% | 37% | 50% | 21% | 68% | 5% | 0% | 0% | 0% | 0% | 16% | 0% | 0% | 13% | 1%
15 | COC(=O)Nc1nc2ccc(Oc3ccc(NC(=O)Nc4cc(C(F)(F)F)ccc4F)cc3)cc2[nH]1.Cl [GW654607] | 89% | 99.6% | 81% | 80% | 40% | 58% | 92.4% | 6% | 0% | 6% | 0% | 6% | 16% | 0% | 0% | 97.6% | 10% | 0% | 0% | 0%
16 | O=C(O)C(F)(F)F.O=c1[nH]ccc2nc(N[C@@H]3CCNC3)nc(Nc3cc(Cl)cc(Cl)c3)c12 [GSK2188764] | 1% | 5% | 28% | 1% | 4% | 6% | 17% | 4% | 0% | 0% | 41% | 51% | 6% | 37% | 41% | 15% | 28% | 41% | 55% | 0%
17 | O=C(Nc1n[nH]c2cc(-c3cccs3)ccc12)C1CC1 [SB-731284] | 0% | 0% | 0% | 0% | 0% | 0% | 55% | 12% | 0% | 0% | 0% | 0% | 0% | 0% | 0% | 85% | 29% | 0% | 0% | 0%
18 | O=C(O)C(F)(F)F.O=c1[nH]ccc2nc(N[C@@H]3CCNC3)nc(Nc3ccc4c(c3)S(=O)(=O)CC4)c12 [GSK2181306] | 27% | 24% | 9% | 0% | 5% | 8% | 19% | 8% | 0% | 0% | 55% | 61% | 78% | 28% | 17% | 5% | 39% | 84% | 75% | 16%
19 | CC(C)(C)c1ccc(C(=O)Nc2cn3cc(-n4ccnc4)ccc3n2)cc1 | 0% | 0% | 3% | 8% | 0% | 0% | 2% | 29% | 8% | 37% | 0% | 13% | 10% | 5% | 19% | 0% | 25% | 7% | 0% | 0%
